# Results reported in PubChem BioAssay (NCI).
# This is part of a sample that, as a whole, favours compounds with a hit. Of some 83,000 tested, about 20% had one in any assay.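 Assay: single dose, 48 h. Readout: percent growth (0 = no net growth; negative = cell death). Active: <10.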 A number with no mark means an inactive call. The source made the active and inactive calls.
# Tests used:
# Test in all cases: NCI-60 one-dose screen, 48 h (100 = growth as untreated, 0 = no growth, -100 = all killed)
# Conditions in all cases: 10 µM unless noted
# BT-549 breast = system: BT-549 breast
# MDA-MB-435 melanoma = system: MDA-MB-435 melanoma
# SW-620 colon = system: SW-620 colon
# MCF7 breast = system: MCF7 breast
# HCT-116 colon = system: HCT-116 colon
# HCC-2998 colon = system: HCC-2998 colon
# KM12 colon = system: KM12 colon
Structure (SMILES),growth (BT-549 breast),growth (MDA-MB-435 melanoma),growth (SW-620 colon),growth (MCF7 breast),growth (HCT-116 colon),growth (HCC-2998 colon),growth (KM12 colon)
Cc1nc2c(nnn2-c2ccccc2)c2nc(-c3ccccc3)oc(=O)c12,105%,111%,109%,92.3%,101%,116%,118%
COc1cccc(-c2cc(-c3cc4ccccc4oc3=O)nc(N)n2)c1,,119%,103%,70%,95.1%,,95.4%
COc1cc2oc(-c3ccc(NC(=O)c4ccccc4)cc3)cc(=O)c2c(OC)c1OC,75.6%,95%,93.2%,75%,91.3%,89.8%,90.6%
COC(=O)C1CC(=O)N(C(=O)Nc2ccc(Cl)cc2Cl)C1 (stereo unspecified),95.9%,107%,105%,,98.1%,107%,104%
CCOC(=O)c1csc(-c2ccc(COC(=O)c3ccccc3)o2)n1,116%,101%,112%,92.9%,99.8%,,112%
C/C=C(/C)C(=O)OC1C=C(CO)C(=O)C(OC(=O)C2(C)OC2C)C1C(C)C (stereo unspecified),-7.25% (active),-31.8% (active),-26.8% (active),8.26% (active),-58.9% (active),-87.6% (active),-56.3% (active)
C/C(CCC(=O)O)=N/Nc1ccc([N+](=O)[O-])cc1,89.1%,38.6%,72.6%,,56.8%,59.9%,27.1%
COC(c1ccccc1)C(Br)C(=O)c1ccccc1 (stereo unspecified),92.4%,96.3%,125%,98.5%,87.7%,,114%
COc1ccc2c(c1)/C(=C/c1c(-c3cc(OC)c(OC)c(OC)c3)nc3sccn13)C(=O)N2,98.9%,100%,99.9%,92.4%,88.3%,106%,84%
COc1ccc2cnc(N)c(C#Cc3cc(C(=O)Nc4ccc(CN5CCN(C)CC5)c(C(F)(F)F)c4)cnc3C)c2c1,54.7%,26.2%,13.8%,,20.5%,,11%
Nc1nc2cc(O)ccc2n2cc3c(F)cccc3c12,,-8.3% (active),17.5%,-7.71% (active),15.1%,58.5%,35.3%
O=C(Nc1cccc(Cn2c(=O)[nH]c3ccc(Oc4ncccn4)cc3c2=O)c1)c1ccc(Cl)cc1,41.6%,43%,71.5%,28%,39.2%,81.7%,15.3%
C=C1CCC2C3(C)COC(c4ccccc4)OC3CCC2(C)C1C/C=C1/C(=O)OCC1O (stereo unspecified),56.5%,72.8%,,,38.6%,94.1%,
CCOC(=O)C1=NN(c2ccccc2)C2=NC(=O)/C(=C\c3cn(-c4ccccc4)nc3-c3cc4ccccc4o3)C(=O)N12,97.4%,108%,91.9%,75.6%,89.1%,101%,97.5%
COc1cc2cn3c4ccc(O)cc4[nH]c(=O)c3c2cc1OC,,9.28% (active),16.8%,-77.9% (active),-100% (active),13.1%,-2.22% (active)
CCS(=O)(=O)OCCO[C@H]1Cc2cc3ccc(=O)oc3cc2OC1(C)C,100%,107%,97%,95.1%,106%,109%,104%
CCCCCCCCCCCCCCCCC(=O)O.CCCCCCCCCCCCCCCCCC(=O)O.CCCCCCCCCCCCCCCCCC(=O)O.CCCCCCCCCCCCCCCCCC(=O)O.CCCCCCCCCCCCCCCCCC(=O)O.CO[CH-]OC12COC1CC(O)C1(C)C(O)C(OC(C)O)C3=C(C)C(OC(=O)C(O)C([NH-])c4ccccc4)CC(O)(C(OC(=O)c4ccccc4)C21)C3(C)C.[Cu+].[Zn].[Zn].[Zn].[Zn].[Zn] (stereo unspecified),46.2%,10.9%,44.7%,,13.3%,21.6%,

Structure (SMILES),growth (BT-549 breast),growth (MDA-MB-435 melanoma),growth (SW-620 colon),growth (MCF7 breast),growth (HCT-116 colon),growth (HCC-2998 colon),growth (KM12 colon)
Cc1ccc(S(=O)(=O)NC(CCC(=O)Nc2ccccc2)C(=O)Nc2ccccc2)cc1 (stereo unspecified),-14.9% (active),-1.32% (active),11.1%,,-49.5% (active),0.86% (active),0.4% (active)
C=C(C)[C@@H]1CC[C@]2(COC(=O)c3ccccc3C(=O)O)CC[C@]3(C)[C@H](CC[C@@H]4[C@@]5(C)CCCNC(C)(C)[C@@H]5CC[C@]43C)[C@@H]12,72.6%,60.9%,70.5%,,32.2%,72.1%,51.9%
Brc1ccc(-c2nc3ccccc3s2)cc1,101%,105%,94.5%,,89.4%,110%,97.3%
Cc1ccnc2c(NC(C)CCCN)cc(O)c(O)c12 (stereo unspecified),92.1%,103%,100%,,99.7%,91.6%,109%
Cc1cc2cn3c4ccc(O)cc4nc(N)c3c2cc1C,,-31.2% (active),11%,-46.8% (active),-100% (active),,6.3% (active)
COc1cc(/C(=C2/O[C@@H]([C@H]3COC(C)(C)O3)[C@H]3OC(C)(C)O[C@@H]23)c2ccc3c(c2)OCO3)cc(OC)c1OC,79.5%,73.3%,,44.5%,9.6% (active),,63.6%
C=CC1CN2CCC1CC2C(O)c1ccnc2ccc(OC)cc12 (stereo unspecified),,100%,105%,91%,49.8%,155%,112%
CC1=C[C@@H]2c3c(c(O)c(O)c4oc5cc(O)cc(O)c5c(=O)c34)[C@@H](c3cc(O)c(O)c4oc5cc(O)cc(O)c5c(=O)c34)[C@@H]2C(C)(C)C1,12.1%,-42.1% (active),-50.9% (active),-44.8% (active),-78.8% (active),-34.5% (active),-55.2% (active)
CC([C@H]1CCC2C3CCC4C[C@@H](N)CC[C@]4(C)C3CC[C@@]21C)N(C)C (stereo partly specified),80.1%,0% (active),40.2%,48.7%,27.9%,80.1%,51.3%
Clc1ccc(N/N=C(\c2ccccc2)c2ccccn2)nc1,16.7%,26.6%,27.2%,,2.71% (active),35.9%,21.7%
NC(=O)c1c(Nc2ccccc2)nn2cc(-c3nc4ccccc4s3)c(N)nc12,102%,102%,105%,81.4%,99.1%,,99.5%
Cc1cc2cn3c4ccc(O)cc4[nH]c(=O)c3c2cc1C,,0.693% (active),-100% (active),-57.2% (active),-100% (active),24.1%,-36.9% (active)
O=C(NC1CCN(Cc2ccccc2)CC1)c1cc(-c2cccnc2)nc2ccc(Cl)cc12,75.5%,75%,27%,70.9%,57.6%,,39.2%
CN1CCN(Cc2ccc(NC(=O)c3cncc(C#Cc4c(N)ncc5ccc(F)cc45)c3)cc2C(F)(F)F)CC1,36.7%,-80.1% (active),-43.2% (active),6.26% (active),4.69% (active),42.2%,-24.9% (active)
COc1cc2c(c(OC)c1OC)C(=O)CC(c1cccc(C(=O)Nc3cccc(Br)c3)c1)O2 (stereo unspecified),63%,69.3%,95.4%,,58.1%,112%,71.2%
N#Cc1ccc(OCc2nc(N)nc(N)c2-c2ccc(Cl)c(Cl)c2)cc1,34.2%,15.9%,21.8%,15.2%,11.9%,,43.2%
